Assay outcomes from PubChem BioAssay.
15-hLO inh: qHTS Assay for Inhibitors of 15-hLO (15-human lipoxygenase); purified 15hLO-1, xylenol orange hydroperoxide absorbance; Polyunsaturated fatty acid lipoxygenase ALOX15 (Homo sapiens), P16050; 74,000 compounds, 1.4% hits; Potency, µM (series often up to 57.1 µM), usual class: inhibitors; note: nearly all actives have a fitted effect of over 55% in size
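Hydroperoxide formed from arachidonic acid (50 uM) by purified human 15hLO-1 (40 nM) oxidizes ferrous iron, and the ferric-xylenol orange complex is read at 573 versus 405 nm. Compounds were preincubated 15 min; reaction ran 6 min at room temperature.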
CRE Fsk mod: Cell signaling CRE-BLA (Fsk stim). AID 662, 2007. Potency, µM (series often up to 38.2 µM), usual class: activators. 71,000 compounds, 2.5% hits. CHO CRE-bla reporter (cAMP response element driving beta-lactamase), forskolin EC10, beta-lactamase ratio; active = well fitted activation curve with a large enough effect in the signal ratio, with a control signal flat, not every such curve was filed as active; inconclusive = small, poorly fitted or top-dose-only effect, or effect the other way, or a change in a side signal; the % refers to the signal ratio
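Titrated compounds plus EC10 NKH 477 on CHO CRE-bla cells, 3 h, 37 °C. CCF4, 2 h RT. Ratio 460/530 nm → AC50.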
Tau fil binding: qHTS Assay for Tau Filament Binding | Microtubule-associated protein tau (Homo sapiens), P10636 | recombinant tau filaments, thioflavin S fluorescence, 15 h; filaments grown with octadecylsulfate alongside compound | Potency, µM (doses to about 57.1 µM) | 71,000 compounds, 2% hits | AID 596, 2007;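 note: actives lower thioflavin S fluorescence by blocking filaments or displacing dye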
Target sequence (P10636 whole entry, looked up): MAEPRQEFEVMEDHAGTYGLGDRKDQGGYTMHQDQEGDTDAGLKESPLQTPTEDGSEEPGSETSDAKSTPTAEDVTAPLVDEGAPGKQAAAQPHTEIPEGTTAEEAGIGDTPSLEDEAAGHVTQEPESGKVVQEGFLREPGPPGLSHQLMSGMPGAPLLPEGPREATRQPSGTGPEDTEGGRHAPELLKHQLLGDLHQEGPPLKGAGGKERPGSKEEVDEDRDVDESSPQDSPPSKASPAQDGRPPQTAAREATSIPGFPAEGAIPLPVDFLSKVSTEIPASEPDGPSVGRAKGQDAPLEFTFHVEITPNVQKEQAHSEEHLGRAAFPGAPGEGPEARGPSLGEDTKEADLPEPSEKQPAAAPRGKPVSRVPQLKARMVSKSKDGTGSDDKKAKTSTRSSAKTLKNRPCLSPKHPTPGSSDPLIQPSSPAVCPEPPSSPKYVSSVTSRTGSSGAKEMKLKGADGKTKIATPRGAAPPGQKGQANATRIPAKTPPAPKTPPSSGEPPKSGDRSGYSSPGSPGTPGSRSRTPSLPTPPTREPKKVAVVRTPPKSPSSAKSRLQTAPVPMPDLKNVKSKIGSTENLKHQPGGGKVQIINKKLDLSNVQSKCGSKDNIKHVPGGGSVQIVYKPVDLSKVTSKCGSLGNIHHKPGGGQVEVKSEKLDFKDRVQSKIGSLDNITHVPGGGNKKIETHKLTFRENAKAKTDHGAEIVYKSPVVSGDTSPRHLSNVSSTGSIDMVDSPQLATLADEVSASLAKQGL
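His-tagged recombinant human tau (exons 2, 3, 10; 1 uM final) fibrillized with 30 uM sodium octadecylsulfate, 15 h at 37 C, in pH 7.4 HEPES buffer with 10 uM thioflavine S and 5 mM DTT. Reduced ThS fluorescence (450/510 nm) marks activity.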
Hsp90 Hop PPI: qHTS Assay for Disrupters of an Hsp90 Co-Chaperone Interaction. 71,000 compounds, 0.44% hits. AlphaScreen TPR2A-His6 binding biotin-Hsp90 C-terminal peptide. Potency, µM (titrated, usually from 57 µM); active = well fitted curve in either direction with a large enough effect; inconclusive = small, poorly fitted or top-dose-only effect, or another doubt
IkB sig inh: IkB Signaling; ABC-DLBCL IkBa-CBG/CBR dual luciferase ratio, 4 h; response scale: scaled: untreated 0%, proteasome inhibitor 100%; Potency, µM (top dose mostly 57.1 µM); 110,000 compounds, 0.04% hits; active = well fitted curve in the direction sought with a large enough effect in the signal ratio, not every such curve was filed as active; inconclusive = small, poorly fitted or top-dose-only effect, or a change in a side signal; the % refers to the signal ratio;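 note: the direction sought is a rising ratio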
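Curves were fitted separately to fusion (green), unfused (red) and ratio luminescence, then classed by r2, magnitude and activity. Cells: OCI-Ly3, 4 h compound plus doxycycline at 37C; 10 uM MG-132 defined full response.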
Hits are given with their value; – = inactive; ? = inconclusive; · = no result shown; [ ] = remark or other dose. In the library only some 3.6% were active in any assay of this set; here they are far more common. Unless noted, calls come from the whole dose curve; as a rule, active = well fitted curve in the direction sought with a large enough effect; inconclusive = small, poorly fitted or top-dose-only effect, or another doubt; inactive = no such curve, though single readings can be large; an effect the other way counts as inactive or inconclusive.

SMILES	15-hLO inh	CRE Fsk mod	Tau fil binding	Hsp90 Hop PPI	IkB sig inh
COc1ccc2c(=O)c3c(=O)n(Cc4ccco4)c(-c4ccc(C)cc4)nc3oc2c1	–	?	10µM	–	–
Cc1ccc(S(=O)(=O)CCc2nnc(NC(=O)c3cnccn3)s2)cc1	–	–	–	–	–
Cc1ccc(-c2cc(C(F)F)nc(N3CCC(C)CC3)n2)cc1	–	–	–	25µM	–
Cc1coc2c(C)c3oc(=O)c(CCC(=O)NCCc4ccccc4F)c(C)c3cc12	·	·	·	·	–
O=C(/C=C/c1ccc(O)cc1)c1ccccc1O	10µM	·	·	·	·
Cn1c(=O)c2ncn(CC(=O)Nc3ccc4c5c(cccc35)CC4)c2n(C)c1=O	–	–	12.6µM	–	–
Cc1cccc(-c2noc(Cc3ccccc3)n2)c1	–	·	·	·	·
C=CCn1c(=O)c2ccccc2n2c(SCC(=O)c3ccccc3)nnc12	–	–	–	–	–
O=C1C(C=NCCCn2ccnc2)=C(O)c2ccccc21	–[11.4 µM]	?	–[11.4 µM]	3.2µM	–
O=C(CSc1nnc(-c2cccnc2)n1Cc1ccco1)Nc1nc(-c2ccc(F)cc2)cs1	–	–	–	–	?
CCCc1nc(N)c(C#N)c(-c2cccnc2)c1CC	–	13µM	–	–	–
CCOC(=O)Nc1ccc2c(c1)Nc1ccccc1S2	31.6µM	–	?	?	?
CC1Cc2nc(SCC(=O)NCc3ccco3)n(Cc3ccccc3)c(=O)c2S1 (stereo unspecified)	–	10µM	–	–	–
Cc1cccc(-c2nc(S(=O)(=O)c3ccc(F)cc3)c(N3CCN(c4ccccc4)CC3)o2)c1	·	·	·	·	–
COc1ccc(N2C(=O)CSC23C(=O)N(Cc2ccc(C)cc2)c2ccccc23)cc1Cl (stereo unspecified)	·	·	·	·	–
CN(C)C(=O)CSc1cccc2cccnc12	–	–	–	?	?
O=[N+]([O-])c1ccc(S(=O)(=O)Cc2ccccc2)c([N+](=O)[O-])c1	–[11.4 µM]	?	–[11.4 µM]	–[11 µM]	?
Cc1ccc2oc(C(=O)Nc3c(C(=O)Nc4ccccc4)oc4ccccc34)cc(=O)c2c1	·	·	·	·	–
CCOC(=O)Nc1ccc2c(c1)N(C(=O)N(C)C)c1ccccc1CC2	–[11.4 µM]	?	–[11.4 µM]	–[11 µM]	–
Cn1cc(/C=N/n2cnc3scc(-c4ccc(Cl)cc4)c3c2=O)c2ccccc21	–	1µM	–	–	?
Cc1cccn2c(=O)c3cc(C#N)c(=O)n(-c4c(C)n(C)n(-c5ccccc5)c4=O)c3nc12	–	–	–	–	–
CCOC(=O)Nc1ccc2c(c1)N(C(=O)N1CCN(C)CC1)c1ccccc1S2	–	–	15.8µM	?	?
CC(Oc1ccc(Cl)cc1Cl)c1nc(-c2ccccn2)no1 (stereo unspecified)	–[11.4 µM]	?	–[11.4 µM]	–[11 µM]	–
COc1ccc(OC)c(N=c2oc3cc(O)ccc3cc2C(N)=O)c1	–	10µM	–	–	?
Cn1cccc1Cc1nnc(SCC(=O)Nc2ccccc2F)n1CCc1ccccc1	16µM	–	–	–	–
SMILES	15-hLO inh	CRE Fsk mod	Tau fil binding	Hsp90 Hop PPI	IkB sig inh
Cc1oc(/N=C/c2c(O)ccc3ccccc23)c(C#N)c1C	?	–	2.51µM	–	–
COc1ncc2nc(-c3ccccc3)c(=O)n(Cc3cccs3)c2n1	–	13µM	?	–	–[11.4 µM]
CCOCC(=O)Nc1c(C(=O)OCC)oc2ccccc12	–	10µM	–	–	–
CCCn1cnc2c(SCc3ccc(Cl)cc3)nc(N)nc21	–[11.4 µM]	3.2µM	–[11.4 µM]	–[11 µM]	–[11.4 µM]
CCc1c(C)c2cc(Cl)c(O)c(CN(C)C)c2oc1=O	–	10µM	–	–	–
COC(=O)[C@@]1(Cc2ccccc2)[C@H]2c3cc(C(=O)N4CCCC4)[nH]c3C[C@H]2CN1C(=O)c1ccccc1	·	2µM	–	–	·
O=C1c2ccccc2NC(c2ccc(Cl)cc2Cl)N1O (stereo unspecified)	16µM	?	–	–	?
O=C(O)c1ccc(Nc2ccnc3cc(Cl)ccc23)cc1O	–[11.4 µM]	–[7.6 µM]	–[11.4 µM]	–[11 µM]	–[11.4 µM]
Cc1ccccc1Nc1nc(CSc2nnc(-c3ccoc3C)n2C)cs1	12.6µM	–	?	–	–
CCN(CC)c1ccc(NC(=O)CSc2nnc(C)c(=O)[nH]2)cc1	·	·	·	·	–
C=CCOc1ccc(C2c3c(oc4ccc(C)cc4c3=O)C(=O)N2CCCN2CCOCC2)cc1 (stereo unspecified)	·	·	·	·	–
CCOc1ncccc1C(=O)NCC1COc2ccccc2O1 (stereo unspecified)	–	4µM	–	–	–
CC(=O)Nc1ccc(S(=O)(=O)N2CCC(n3c(C(F)(F)F)nc4cccnc43)CC2)cc1	·	·	·	·	–
Cc1ccc2c(=O)cc(C(=O)Nc3ccc(S(=O)(=O)N(C)Cc4ccccc4)cc3)oc2c1	·	·	·	·	–
CN(C)S(=O)(=O)c1cccc(C(=O)Nc2cc(Cl)ccc2O)c1	–	–	–	–	?
COc1cc(CNc2ccc3[nH]c(=O)[nH]c3c2)ccc1OCc1ccccc1F	·	·	·	·	–
COc1cccc(Cn2c(=O)n(-c3cccc(Cl)c3)c(=O)c3c4c(sc32)CN(C(C)=O)CC4)c1	·	·	·	·	–
CCOc1cc2[nH]c(=S)n(CCCN3CCOCC3)c(=O)c2cc1OCC	–	–	–	–	–
CCN1CCN(C(=O)N[C@H](C(=O)N[C@@H]2C(=O)N3C(C(=O)O)=C(CSc4nnnn4C)CS[C@@H]23)c2ccc(O)cc2)C(=O)C1=O	–	–	–	–	–
CCCCC(c1nnnn1CCOC)N1CCN(c2cccc(OC)c2)CC1 (stereo unspecified)	?	–	13µM	–	?
COc1cccc(Cn2c(=O)c(-c3ccccc3)nc3cncnc32)c1	–	?	20µM	–	–[11.4 µM]
COc1cccc(C2=NOC(C(=O)NCc3ccc(F)cc3)C2)c1 (stereo unspecified)	–	13µM	–	–	–
CN(C)c1ncc(C(=O)NCc2ccccc2Cl)cn1	·	·	·	·	–
COc1ccc(NC(=O)Cn2ccn(-c3ccc(C)c(C)c3)c(=O)c2=O)cc1Cl	·	·	·	·	–
CC(C)Oc1ccc(C(=O)NCc2ccco2)cc1	–	–	–	–	–
SMILES	15-hLO inh	CRE Fsk mod	Tau fil binding	Hsp90 Hop PPI	IkB sig inh
CSc1nc(-c2ccco2)nn1S(=O)(=O)c1ccccc1	–	–	–	–	–
CCOC(=O)c1cc(-c2ccccc2)n(-c2cccc(C(=O)N(C)c3ccc(C)cc3)c2)c1C	·	·	·	·	–
O=C(Nc1cccc(C(=O)N2CCOCC2)c1)c1cncc(Br)c1	–	–	–	–	–
Cn1nnnc1Sc1ncnc2scc(-c3ccc(F)cc3)c12	–	?	?	–	?
COc1ccc2[nH]c3nc(SCc4nnc(-c5ccc(C)cc5)o4)nnc3c2c1	–	1µM	?	–	–
Cc1ccc(-c2nc3cnccn3c2Nc2ccc3c(c2)OCCO3)o1	25.1µM	?	–	–	–
Cc1ccc(-n2c(=O)c3c4c(sc3n(Cc3ccccc3F)c2=O)CCC4)cc1C	·	·	·	·	–
